Six molecules from PubChem BioAssay (EPA / NIEHS) can be followed below.

Assay [1] deals with Paired box protein Pax-6 (Homo sapiens) (UniProt P26367). The experiment in a line: ATG_Pax6_CIS: Attagene CIS-FACTORIAL HepG2 Assay for human Paired Box 6 (PAX6) (AID 2282956). The note with it: HepG2 CIS-FACTORIAL PAX6 reporter transcription, RNA readout; actives raise or lower the signal. Put shortly: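 Read-out is reporter transcript level, measured by RT-PCR with fluorescent primer extension and capillary electrophoresis after 24 h dosing of transfected HepG2 cells. Activity in either direction fitted relative to DMSO control.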

Assay [2] can be described thus: ATG_PXRE_CIS: Attagene CIS-FACTORIAL HepG2 Assay for human Pregnane X Receptor Element (PXRE) (AID 2282957). The conditions noted are these: HepG2 Attagene CIS-FACTORIAL PXRE reporter, mRNA; actives raise or lower the signal. Put shortly: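 Endogenous transcription factor activity in HepG2 was gauged through induction of reporter mRNA driven by a cis-regulating promoter element, sampled 24 h post-treatment. Activity was fitted in both directions against DMSO negative control.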

Assay [3] is described as follows: ATG_RORE_CIS: Attagene CIS-FACTORIAL HepG2 Assay for human RAR-related Orphan Receptor Element (RORE) (AID 2282959). The note with it: HepG2 Attagene cis-factorial RORE reporter, mRNA; actives raise or lower the signal. Put shortly:
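Readout: fluorescent reporter mRNA by RT-PCR plus capillary electrophoresis, 24 h after dosing transfected HepG2 cells. Endogenous transcription factor activity on a cis promoter element is measured. Gain or loss of signal fitted against DMSO.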

The nature of assay [4]: ATG_Sox_CIS: Attagene CIS-FACTORIAL HepG2 Assay for human SRY-box transcription factor (SOX) (AID 2282960). The note with it: HepG2 Attagene cis-factorial SOX reporter, mRNA; actives raise or lower the signal. Put shortly:
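Read-out: fluorescent RT-PCR products of SOX1-linked reporter transcripts resolved by capillary electrophoresis, fitted bidirectionally against DMSO. Transiently transfected HepG2 cells, 24 h after chemical exposure, endogenous transcription factor activity.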

Assay [5] addresses Transcription factor Sp1 (Homo sapiens) (UniProt P08047). Put plainly: ATG_Sp1_CIS: Attagene CIS-FACTORIAL HepG2 Assay for human Specificity Protein 1 (Sp1) (AID 2282961). The note with it: HepG2 Sp1 cis-reporter transcription, actives raise or lower the signal. Put shortly:
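Read-out: fluorescence of 6-FAM-labeled, HpaI-digested RT-PCR products separated by capillary electrophoresis. HepG2 cells carried transfected cis-element reporter units and were exposed to chemicals for 24 h; gain or loss of signal fitted relative to DMSO.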

Assay [6] is described as follows: ATG_SREBP_CIS: Attagene CIS-FACTORIAL HepG2 Assay for human Sterol Regulatory Element Binding (SREBP) (AID 2282962). The note with it: HepG2 Attagene cis-factorial SREBP reporter, mRNA; actives raise or lower the signal. Put shortly:
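Endogenous SREBP activity read as cis-element-driven reporter transcript in transiently transfected HepG2, 24 h post-dosing; quantified via RT-PCR plus capillary electrophoresis of fluorescent fragments. Gain or loss of signal fitted relative to DMSO baseline.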

For assay [7], the target named is Signal transducer and activator of transcription 3 (Homo sapiens) (UniProt P40763). The experiment in a line: ATG_STAT3_CIS: Attagene CIS-FACTORIAL HepG2 Assay for human Signal Transducer and Activator of Transcription 3 (STAT3) (AID 2282963). The conditions noted are these: HepG2, Attagene cis-factorial STAT3 reporter transcription; actives raise or lower the signal. Put shortly:
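Cis-factorial format: endogenous transcription factors in HepG2 drive transfected reporter units. After 24 h treatment, reporter RNA was reverse-transcribed, amplified, FAM-labelled and HpaI-digested before CE analysis; activity scored in both directions against DMSO.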

Assay [8] in a line: ATG_TA_CIS: Attagene CIS-FACTORIAL HepG2 Assay for human TA Basal Promoter (AID 2282964). The conditions noted are these: HepG2 Attagene CIS-factorial TA basal promoter reporter; actives raise or lower the signal. Put shortly: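 Multiplexed mRNA reporter assay, HepG2, 24 h. Reporter cDNA amplified, 6-FAM primer-extended, HpaI-cut, CE-sized; DMSO = negative control and baseline.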

A short description of assay [9]: ATG_TCF_b_cat_CIS: Attagene CIS-FACTORIAL HepG2 Assay for human T-Cell-Factor with beta-catenin (TCF/b-cat) (AID 2282965). The conditions noted are these: HepG2 TCF/beta-catenin cis-reporter transcription, actives raise or lower the signal. Put shortly: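 Endogenous transcription factor activity is captured through cis-promoter reporter constructs transiently introduced into human HepG2 liver cells. Induced reporter mRNA is measured after 24 h and fitted bidirectionally relative to DMSO.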

Assay [10] can be described thus: ATG_TAL_CIS: Attagene CIS-FACTORIAL HepG2 Assay for human TAL Basal Promoter (AID 2282966).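 Note: background control endpoint measuring basal TAL promoter reporter mRNA not a specific factor.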 The conditions noted are these: HepG2 Attagene cis-factorial TAL promoter reporter; actives raise or lower the signal. Put shortly:
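Endogenous transcription-factor activity is sensed in HepG2 cells through transfected cis-promoter reporter constructs. After 24 h dosing, reporter transcripts are quantified by RT-PCR and capillary electrophoresis. Gain or loss of signal is fitted relative to DMSO.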

Assay [11] in a line: ATG_TGFb_CIS: Attagene CIS-FACTORIAL HepG2 Assay for human Transforming Growth Factor (TGF) (AID 2282967). The conditions noted are these: HepG2 Attagene CIS TGFb reporter, mRNA transcription; actives raise or lower the signal. Put shortly:
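Transcript-level reporter readout: HepG2 transfectants, 24 h exposure, RNA to cDNA, reporter-specific PCR, fluorescent primer extension, capillary sizing against ROX standards. Gain- or loss-of-signal relative to DMSO.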

A short description of assay [12]: ATG_VDRE_CIS: Attagene CIS-FACTORIAL HepG2 Assay for human Vitamin D Receptor Element (VDRE) (AID 2282968). The conditions noted are these: HepG2 VDRE cis-reporter transcription, actives raise or lower the signal. Put shortly:
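Measures endogenous factor activity through cis-element-driven reporter transcripts in transiently transfected HepG2. Cells are treated 24 h; reporter mRNA is quantified by RT-PCR and capillary electrophoresis; fitting is bidirectional.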

Assay [13] addresses Nuclear receptor subfamily 1 group I member 3 (Homo sapiens) (UniProt Q14994). The experiment in a line: ATG_CAR_TRANS: Attagene TRANS-FACTORIAL HepG2 Assay for human Constitutive Androstane Receptor (CAR) (AID 2282969; active = hit-call score of the fitted dose curve at least 0.9, where 1 is the maximum;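 note: activators raise reporter mRNA above DMSO so AC50 marks induction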). The conditions noted are these: HepG2 Attagene TRANS-FACTORIAL CAR reporter. Put shortly: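 Signal is reporter mRNA induction relative to DMSO, measured 24 h after dosing by RT-PCR with fluorescent primer extension and capillary electrophoresis. Human HepG2 liver cells carried transiently transfected chimeric NR-Gal4/GAL4-UAS reporter constructs.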

Assay [14] deals with Estrogen receptor (Homo sapiens) (UniProt P03372). The experiment in a line: ATG_ERa_TRANS: Attagene TRANS-FACTORIAL HepG2 Assay for human Estrogen Receptor alpha (ERa) (AID 2282970; active = hit-call score of the fitted dose curve at least 0.9, where 1 is the maximum). The conditions noted are these: HepG2 Attagene TRANS ERa GAL4 reporter, mRNA. Put shortly: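 Transfected HepG2 cells carrying GAL4-UAS-driven reporter units were dosed for 24 hours. Total RNA was reverse-transcribed, reporter sequences PCR-amplified, FAM-labelled, HpaI-digested and resolved by capillary electrophoresis. Increases over DMSO control defined activity.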

Assay [15] concerns the target X-box-binding protein 1 (Homo sapiens) (UniProt P17861). Put plainly: ATG_Xbp1_CIS: Attagene CIS-FACTORIAL HepG2 Assay for human X-box Binding Protein 1 (XBP1) (AID 2282972). The note with it: HepG2 XBP1 cis-element reporter, Attagene multiplex; actives raise or lower the signal. Put shortly: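 Reporter transcripts were quantified by RT-PCR with fluorescent primer extension and capillary electrophoresis after 24 h chemical exposure. Cells: transiently transfected HepG2 carrying cis-regulated reporter constructs; data fitted bidirectionally relative to DMSO.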

The target in assay [16] is Steroid hormone receptor ERR1 (Homo sapiens) (UniProt P11474). Put plainly: ATG_ERRa_TRANS: Attagene TRANS-FACTORIAL HepG2 Assay for human Estrogen-Related Receptor alpha (ERRa) (AID 2282971; active = hit-call score of the fitted dose curve at least 0.9, where 1 is the maximum). The conditions noted are these: HepG2 Attagene TRANS reporter, ERRa transactivation. Put shortly: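 HepG2 cells were transiently transfected with multiple GAL4-UAS reporter units, then dosed with compound for 24 h. Total RNA was reverse-transcribed, reporter cDNA PCR-amplified and fluorescently labelled, and fragments resolved by capillary electrophoresis; induction was compared with DMSO.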

The target of assay [17] is Estrogen-related receptor gamma (Homo sapiens) (UniProt P62508). The experiment in a line: ATG_ERRg_TRANS: Attagene TRANS-FACTORIAL HepG2 Assay for human Estrogen-Related Receptor gamma (ERRg) (AID 2282977; active = hit-call score of the fitted dose curve at least 0.9, where 1 is the maximum;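 note: hits increase reporter signal over DMSO so potencies reflect activators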). The note with it: HepG2 Attagene TRANS reporter, ERRg transactivation. Put shortly: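 Exogenous NR-Gal4 chimera activity was assessed in HepG2 cells bearing transfected GAL4-UAS reporters. After 24 h dosing, total RNA underwent RT-PCR, fluorescent primer extension and HpaI digestion before capillary electrophoresis, with gain of signal scored against DMSO.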

Assay [18] can be described thus: ATG_M_19_TRANS: Attagene TRANS-FACTORIAL HepG2 Assay for M19 Transcription Factor (Internal Marker) (AID 2282974; active = hit-call score of the fitted dose curve at least 0.9, where 1 is the maximum). The conditions noted are these: HepG2 Attagene TRANS-FACTORIAL M19 internal marker reporter. Put shortly:
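24 h chemical exposure of transiently transfected HepG2 (MRTU library). RNA → oligo(dT) RT → PCR → 6-FAM labelling → HpaI cut → CE fluorescence. Positive-direction fit vs DMSO baseline; background internal-marker readout.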

A short description of assay [19]: ATG_GAL4_TRANS: Attagene TRANS-FACTORIAL HepG2 Assay for GAL4 (Internal Marker) (AID 2282976; active = hit-call score of the fitted dose curve at least 0.9, where 1 is the maximum). The note with it: HepG2 Attagene TRANS GAL4 internal marker reporter. Put shortly: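 Fluorescence from capillary electrophoresis of labelled RT-PCR products quantifies reporter mRNA induction after 24 h dosing of HepG2 cells carrying transfected GAL4-UAS reporter transcription units. Vehicle DMSO serves as baseline.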

Records with an inconclusive call do not appear. Calls of active or inactive are those of the source. Rule for the calls, unless noted: active = hit-call score of the fitted dose curve at least 0.9, where 1 is the maximum; inactive = score below 0.9.

Signal transducer and activator of transcription 3 (Homo sapiens), sequence (P40763 whole entry, looked up): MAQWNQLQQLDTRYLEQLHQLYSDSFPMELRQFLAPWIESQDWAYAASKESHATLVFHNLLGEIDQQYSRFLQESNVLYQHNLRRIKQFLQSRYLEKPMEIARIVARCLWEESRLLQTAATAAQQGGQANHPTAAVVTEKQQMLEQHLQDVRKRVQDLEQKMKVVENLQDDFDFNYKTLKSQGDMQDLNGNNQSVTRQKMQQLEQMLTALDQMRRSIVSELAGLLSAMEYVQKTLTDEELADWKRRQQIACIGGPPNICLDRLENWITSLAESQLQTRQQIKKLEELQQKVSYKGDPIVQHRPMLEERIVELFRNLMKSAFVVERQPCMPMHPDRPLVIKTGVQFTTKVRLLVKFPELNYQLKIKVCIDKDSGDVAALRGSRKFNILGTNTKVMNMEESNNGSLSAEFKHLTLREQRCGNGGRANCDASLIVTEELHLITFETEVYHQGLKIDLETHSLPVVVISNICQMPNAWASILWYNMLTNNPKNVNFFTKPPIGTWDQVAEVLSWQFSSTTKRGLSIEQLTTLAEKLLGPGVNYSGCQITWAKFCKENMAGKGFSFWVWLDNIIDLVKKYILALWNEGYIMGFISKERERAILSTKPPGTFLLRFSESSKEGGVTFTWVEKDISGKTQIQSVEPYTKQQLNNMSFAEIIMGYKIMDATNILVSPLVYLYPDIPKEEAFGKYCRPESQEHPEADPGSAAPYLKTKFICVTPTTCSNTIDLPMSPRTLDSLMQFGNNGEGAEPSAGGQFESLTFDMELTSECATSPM
Estrogen receptor (Homo sapiens), sequence (P03372 whole entry, looked up, the tested form may be a part): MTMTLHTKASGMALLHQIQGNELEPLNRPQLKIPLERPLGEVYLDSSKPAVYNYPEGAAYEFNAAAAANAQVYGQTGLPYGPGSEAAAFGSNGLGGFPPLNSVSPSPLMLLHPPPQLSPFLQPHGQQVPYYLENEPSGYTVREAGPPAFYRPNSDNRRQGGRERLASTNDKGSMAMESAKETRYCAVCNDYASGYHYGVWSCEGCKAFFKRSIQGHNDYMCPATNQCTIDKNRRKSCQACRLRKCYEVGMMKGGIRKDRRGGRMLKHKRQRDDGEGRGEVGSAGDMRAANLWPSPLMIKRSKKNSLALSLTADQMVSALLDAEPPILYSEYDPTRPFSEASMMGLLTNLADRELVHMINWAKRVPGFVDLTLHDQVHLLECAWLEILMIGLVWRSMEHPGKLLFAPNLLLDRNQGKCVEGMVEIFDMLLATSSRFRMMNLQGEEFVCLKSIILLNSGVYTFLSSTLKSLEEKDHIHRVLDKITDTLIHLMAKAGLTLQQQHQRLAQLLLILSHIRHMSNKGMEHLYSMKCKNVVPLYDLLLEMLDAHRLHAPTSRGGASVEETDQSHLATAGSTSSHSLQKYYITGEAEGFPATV
Paired box protein Pax-6 (Homo sapiens), sequence (P26367 whole entry, looked up): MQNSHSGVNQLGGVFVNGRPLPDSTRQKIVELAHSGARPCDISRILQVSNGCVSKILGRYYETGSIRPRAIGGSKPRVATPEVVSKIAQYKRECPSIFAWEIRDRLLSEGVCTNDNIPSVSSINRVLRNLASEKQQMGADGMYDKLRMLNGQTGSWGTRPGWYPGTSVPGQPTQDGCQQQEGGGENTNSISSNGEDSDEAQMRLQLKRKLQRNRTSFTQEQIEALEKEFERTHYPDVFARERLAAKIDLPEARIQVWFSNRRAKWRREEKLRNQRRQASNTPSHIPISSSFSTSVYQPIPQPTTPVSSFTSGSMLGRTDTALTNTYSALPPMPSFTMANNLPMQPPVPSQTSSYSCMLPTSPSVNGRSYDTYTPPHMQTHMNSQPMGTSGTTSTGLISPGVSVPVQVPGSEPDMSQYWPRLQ
Transcription factor Sp1 (Homo sapiens), sequence (P08047 whole entry, looked up): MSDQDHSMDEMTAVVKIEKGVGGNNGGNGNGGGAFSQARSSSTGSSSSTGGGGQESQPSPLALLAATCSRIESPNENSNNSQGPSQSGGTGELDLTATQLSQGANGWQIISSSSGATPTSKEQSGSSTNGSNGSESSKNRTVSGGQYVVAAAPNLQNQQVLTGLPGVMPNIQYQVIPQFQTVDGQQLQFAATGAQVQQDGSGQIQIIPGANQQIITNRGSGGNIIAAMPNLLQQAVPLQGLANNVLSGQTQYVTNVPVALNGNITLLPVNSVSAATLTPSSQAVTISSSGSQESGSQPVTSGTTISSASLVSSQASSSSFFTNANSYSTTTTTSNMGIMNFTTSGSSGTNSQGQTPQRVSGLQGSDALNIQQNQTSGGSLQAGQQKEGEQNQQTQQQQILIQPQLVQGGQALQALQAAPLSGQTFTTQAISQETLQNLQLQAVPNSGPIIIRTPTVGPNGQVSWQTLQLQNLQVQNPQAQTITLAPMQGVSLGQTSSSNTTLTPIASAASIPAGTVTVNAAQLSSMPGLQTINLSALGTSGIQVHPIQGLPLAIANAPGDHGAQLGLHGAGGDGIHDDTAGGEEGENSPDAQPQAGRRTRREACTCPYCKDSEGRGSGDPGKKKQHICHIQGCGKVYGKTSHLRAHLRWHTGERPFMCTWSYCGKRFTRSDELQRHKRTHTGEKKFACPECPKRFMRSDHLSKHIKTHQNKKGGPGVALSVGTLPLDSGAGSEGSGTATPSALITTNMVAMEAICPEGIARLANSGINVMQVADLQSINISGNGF
X-box-binding protein 1 (Homo sapiens), sequence (P17861 whole entry, looked up): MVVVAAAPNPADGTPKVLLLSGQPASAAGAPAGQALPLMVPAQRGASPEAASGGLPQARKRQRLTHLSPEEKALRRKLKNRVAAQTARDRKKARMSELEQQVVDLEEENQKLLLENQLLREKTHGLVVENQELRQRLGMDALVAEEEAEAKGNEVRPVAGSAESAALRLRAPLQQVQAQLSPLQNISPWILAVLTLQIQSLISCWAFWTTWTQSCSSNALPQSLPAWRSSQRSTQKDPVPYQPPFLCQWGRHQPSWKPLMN
Estrogen-related receptor gamma (Homo sapiens), sequence (P62508 whole entry, looked up, the tested form may be a part): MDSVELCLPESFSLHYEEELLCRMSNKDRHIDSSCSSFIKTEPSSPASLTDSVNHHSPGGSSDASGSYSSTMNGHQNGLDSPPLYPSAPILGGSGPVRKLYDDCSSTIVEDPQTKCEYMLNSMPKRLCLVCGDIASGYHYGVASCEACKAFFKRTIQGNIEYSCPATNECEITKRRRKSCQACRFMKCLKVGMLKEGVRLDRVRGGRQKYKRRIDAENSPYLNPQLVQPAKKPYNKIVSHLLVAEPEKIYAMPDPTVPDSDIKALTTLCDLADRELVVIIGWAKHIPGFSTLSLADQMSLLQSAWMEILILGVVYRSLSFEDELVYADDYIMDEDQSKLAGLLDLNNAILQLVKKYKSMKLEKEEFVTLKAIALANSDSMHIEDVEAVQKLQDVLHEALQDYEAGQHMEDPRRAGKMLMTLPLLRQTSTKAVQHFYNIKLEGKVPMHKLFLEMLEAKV
Nuclear receptor subfamily 1 group I member 3 (Homo sapiens), sequence (Q14994 whole entry, looked up, the tested form may be a part): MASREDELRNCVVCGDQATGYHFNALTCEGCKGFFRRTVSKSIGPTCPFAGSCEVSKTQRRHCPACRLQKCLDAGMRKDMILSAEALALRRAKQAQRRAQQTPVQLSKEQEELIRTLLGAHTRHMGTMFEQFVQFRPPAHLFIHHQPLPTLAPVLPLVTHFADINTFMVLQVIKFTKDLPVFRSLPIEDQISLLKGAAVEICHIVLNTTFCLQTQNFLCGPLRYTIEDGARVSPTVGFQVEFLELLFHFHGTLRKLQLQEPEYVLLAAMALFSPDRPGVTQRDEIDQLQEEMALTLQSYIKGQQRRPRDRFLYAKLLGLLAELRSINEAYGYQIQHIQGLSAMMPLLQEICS
Steroid hormone receptor ERR1 (Homo sapiens), sequence (P11474 whole entry, looked up, the tested form may be a part): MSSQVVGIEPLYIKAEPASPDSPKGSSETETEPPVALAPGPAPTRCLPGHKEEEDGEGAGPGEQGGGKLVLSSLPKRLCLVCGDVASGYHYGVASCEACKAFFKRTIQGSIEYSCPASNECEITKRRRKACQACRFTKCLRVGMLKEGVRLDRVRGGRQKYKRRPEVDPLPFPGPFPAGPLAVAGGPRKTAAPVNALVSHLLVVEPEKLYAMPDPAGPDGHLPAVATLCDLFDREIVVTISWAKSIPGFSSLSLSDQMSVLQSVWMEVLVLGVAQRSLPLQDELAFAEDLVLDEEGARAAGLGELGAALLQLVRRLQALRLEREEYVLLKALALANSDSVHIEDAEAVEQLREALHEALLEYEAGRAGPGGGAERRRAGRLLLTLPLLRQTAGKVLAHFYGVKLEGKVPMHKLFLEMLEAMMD

By AC50 is commonly meant the concentration at which the activity in the assay is half-maximal. `CCCCc1ccc(N)cc1`: the result in assay [1], in [2], in assay [3], in [4], in assay [5] and in assay [6] was inactive. For the same molecule, the call in assay [7], in assay [8], in assay [10], in assay [11], in [12] and in [13] was inactive. Besides, the outcome in [15] was inactive. Moreover, the AC50 in assay [9] was 28.2 µM (active); in assay [14], 12.8 µM (active).
Turning to `c1ccc2c(c1)c1cccc3ccc4cccc2c4c31`, the outcome in [1], in [2], in assay [3], in assay [4], in assay [6] and in assay [7] was inactive. Moreover, the outcome in assay [8], in assay [9], in assay [10], in assay [11], in [12] and in assay [13] was inactive. In addition, the outcome in assay [14] and in assay [15] was inactive.
As for `CCCCCCCCC=O`, the molecule was classed as inactive in assay [1], in assay [2], in assay [3], in assay [4], in assay [5] and in assay [6]. For the same molecule, the molecule was classed as inactive in [7], in [8], in [9], in assay [10], in assay [11] and in assay [12]. Further, the molecule was classed as inactive in [16], in assay [15] and in assay [17].
For `O=C(O)c1ccc([N+](=O)[O-])cc1`, the call in assay [1], in [2], in assay [3], in [4], in [5] and in assay [6] was inactive. Besides, the molecule was classed as inactive in [7], in assay [8], in assay [9], in assay [10], in assay [11] and in [12]. For the same molecule, the result in assay [15] was inactive.
`CC(=O)Nc1ccc(CC(=O)O)cc1`: the result in assay [1], in assay [2], in [3], in assay [4], in assay [5] and in assay [6] was inactive. Besides, the result in assay [7], in [9], in assay [10], in assay [11], in assay [14] and in assay [15] was inactive. In addition, the molecule was called inactive in [18] and in assay [19].
With `O=C(COc1ccc(Cl)cc1)N1CCN(Cc2ccc3c(c2)OCO3)CC1`, the AC50 was 57.7 µM (active) in assay [1], 4.76 µM (active) in assay [2] and 27.1 µM (active) in assay [6]. Further, the call in assay [3], in [4], in assay [5], in [7], in assay [8] and in assay [9] was inactive. Besides, the molecule was called inactive in assay [10], in [11], in assay [12], in [14], in assay [16] and in assay [15]. Moreover, the molecule was called inactive in assay [19] and in assay [17].
